Measured values: PubChem BioAssay (EPA / NIEHS)
The source made the active and inactive calls. How the source made its calls: active means hit-call score of the fitted dose curve at least 0.9, where 1 is the maximum; inactive means score below 0.9.

Test: ATG_M_06_CIS: Attagene CIS-FACTORIAL HepG2 Assay for M06 Transcription Factor (Internal Marker) (AID 2282950)
Details: HepG2 Attagene CIS-FACTORIAL M06 internal marker reporter; actives raise or lower the signal
Experimental: ATG_CIS is a cell-based, multiplexed-readout assay that uses HepG2, a human liver cell line, with measurements taken at 24 hours after chemical dosing in a 24-well plate.ATG_M_06_CIS is one of 52 assay component(s) measured or calculated from the ATG_CIS assay. It is designed to make measurements of mRNA induction, a form of inducible reporter, as detected with fluorescence intensity signals by Reverse transcription polymerase chain reaction (RT-PCR) and Capillary electrophoresis technology.Data from the assay component ATG_M_06_CIS was analyzed into 1 assay endpoint. This assay endpoint, ATG_M_06_CIS, was analyzed with bidirectional fitting relative to DMSO as the negative control and baseline of activity. Using a type of inducible reporter, measures of mRNA for gain or loss-of-signal activity can be used to understand the background control at the transcription factor-level as they relate to the gene . Furthermore, this assay endpoint can be referred to as a secondary readout, because this assay has produced multiple assay endpoints where this one serves a background control function. To generalize the intended target to other relatable targets, this assay endpoint is annotated to the background measurement intended target family, where the subfamily is internal marker.
Human liver HepG2 cells are transiently transfected with multiple reporter transcription units (MRTUs) in 6-well plates using FuGene 6 reagent (Roche; 3 ml FuGene/1 mg DNA). The MRTU constructs are regulated by a cis-regulating element (promoter). […] A major difference between the CIS and TRANS system is that in CIS activities of endogenous TFs are measured, whereas the TRANS assay evaluates changes in activities of exogenous, chimeric NR-Gal4 proteins. […] At the end of 24 hour incubation, total RNA was isolated using TriZol reagent (Invitrogen). The isolated RNA is then reverse-transcribed using oligo(dT) primer and Mo-MLV reverse transcriptase (Invitrogen) with DNAse I (Ambion) treatment for 30 min. The one-tenth of the produced cDNA was amplified by PCR using Taq DNA polymerase (Invitrogen) and two reporter sequence-specific primers. The PCR products were fluorescently labeled by primer extension with 6-arboxyfluorescein (6-FAM) 5'-labeled reporter sequence-specific primer (2 min at 95 C, 20 s at 68 C and 10 min at 72 C) and these products were digested with 5U of HpaI (New England Biolabs) for 2h at 37 C. The fragments were purified using Qiaquick PCR columns (Qiagen), analyzed on an ABI 3130xL genetic analyzer (Applied Biosystems) with peak positions identified by using a set of X-rhodamine (ROX)-labeled MapMarker1000 molecular weight standards (BioVentures). The raw capillary electrophoresis data was processed using Attagraph software (Attagene).

outcome, inactive:
CCCCCCCCCCCCCCCC(=O)OC[C@H](O)[C@H]1OC(=O)C(O)=C1O, CCCc1ccccc1O, CCC(C)CCCC(C)(C)O (stereo not given), O=C(O)C[C@H](O)C[C@H](O)/C=C/c1c(C2CC2)nc2ccccc2c1-c1ccc(F)cc1, O=C[C@@H](O)[C@H](O)[C@H](O)CO, C=C(C)C(=O)O, CCCCCC(=O)OCCc1ccccc1, CC(C)CCCCCCCOC(=O)c1ccc(C(=O)OCCCCCCCC(C)C)c(C(=O)OCCCCCCCC(C)C)c1, Clc1sc(Cl)c(Cl)c1Cl, CC(CN1c2ccccc2Sc2ccccc21)N(C)C (stereo not given), CC(C)=CCCC(C)=CCCC(C)=CCO, CC(CCO)CCc1ccccc1 (stereo not given), COC(=O)c1ccc(C)cc1, CCCCCCOC(=O)CCCCC, O=C(O)CCCCCCCCCCC(=O)O, O=S(=O)(O)NC1CCCCC1, CC1(CO)CN(c2ccccc2)NC1=O (stereo not given), CCC(=O)OCc1ccccc1, CC(C)=CCCC(C)CC=O (stereo not given), COc1cc2ncnc(Nc3cccc(Cl)c3)c2cc1OC, CCCCCCCCCC=O, O=C1CCCCCCCCCCCCCCO1, CCCCCCCCCCCCSC, c1ccc2sc(SN(C3CCCCC3)C3CCCCC3)nc2c1, Cc1ccccc1C=O, CNC[C@H](O)c1cccc(O)c1, O=C1CCc2ccccc2O1, CCCCOCCOCCOCCOCCO, Nc1ccc(S(N)(=O)=O)cc1, CCN(CC)c1ccc(C(=C2C=CC(=[N+](CC)CC)C=C2)c2ccc(S(=O)(=O)O)cc2S(=O)(=O)[O-])cc1, Fc1c(F)c(F)c(Br)c(F)c1F, CC1(C)OC[C@@H]2O[C@@]3(C(=O)O)OC(C)(C)O[C@H]3[C@@H]2O1, CC(=O)c1c(C)cc(C(C)(C)C)cc1C, O=C1c2ccccc2C(=O)N1SC1CCCCC1, COc1cc(C=O)ccc1OC(=O)C(C)C, CCCCN, C=O, C=CC[N+](C)(C)CC=C, CC1=CC(=O)NS(=O)(=O)O1, CCOc1ccccc1OCC
